The results in this text go back to PubChem BioAssay (NCATS).

Inconclusive results are not listed. Entries that show only a call come without a potency. Activity calls are given as the source filed them. Calls follow the shape of the dose curve; as a rule, active = well fitted curve in the direction sought with a large enough effect; inconclusive = small, poorly fitted or top-dose-only effect, or another doubt; inactive = no such curve, though single readings can be large; an effect the other way counts as inactive or inconclusive.

Tested on in the first assay: not listed separately
The experiment in a line: qHTS for Activators of Parkin Expression: LOPAC Validation Assay (NLuc Reporter) (AID 720572; also: potency is read from the fitted curve at half-maximal effect). To be noted: Parkin promoter NanoLuc reporter cells, luminescence; series mostly up to 46.1 µM. The essentials:
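Neuronal cells with a Parkin promoter-driven FLuc/NLuc coincidence reporter were treated 24 h at 37 C in 7-point dose response (LOPAC). NLuc luminescence read after FLuc; signals normalized to DMSO and positive control (100%).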
On the technique in general: qHTS replaces the single test concentration by a dilution series.
In the case of `CCO/C([O-])=N/c1c[n+](N2CCOCC2)no1`, the Potency result was “inactive”.
In the case of `C(=C\c1ccccc1)/CN1CCN(C(c2ccccc2)c2ccccc2)CC1`, the Potency result is “inactive”.
In the case of `CCCN(CCC)C(=O)C(CCC(=O)O)NC(=O)c1ccccc1` (stereo unspecified), the Potency entry is “inactive”.
Still for that read-out and setting: as for `COCCCC/C(=N\OCCN)c1ccc(C(F)(F)F)cc1`, the entry is “inactive”.
On the same count and under the same terms, the entry for `Cc1ccc(Cl)c(Nc2ccccc2C(=O)O)c1Cl` is “inactive”; for `C[N+](C)(C)CCOC(N)=O` it is “inactive”; for `OCCN1CCN(CCCN2c3ccccc3C=Cc3ccccc32)CC1` it is “inactive”.
For `CCNC(=O)N1CCN(CCCC(c2ccc(F)cc2)c2ccc(F)cc2)CC1`, the Potency result was “inactive”.
For `CCCCCN(CCCCC)C(=O)C(CCC(=O)O)NC(=O)c1ccc(Cl)c(Cl)c1` (stereo unspecified), the Potency entry was “inactive”.
`CNCCC(Oc1ccccc1OC)c1ccccc1` (stereo unspecified): the Potency entry is “inactive”.
The same measure, in the same setting: the entry for `COc1cc(C(=O)OCCCN2CCCN(CCCOC(=O)c3cc(OC)c(OC)c(OC)c3)CC2)cc(OC)c1OC` is “inactive”; for `CN(C)CCCN1c2ccccc2Sc2ccccc21` it is “inactive”.
The same measure, in the same setting: the entry for `CCc1cccc(N(C)C(N)=Nc2cccc3ccccc23)c1` is “inactive”; for `CN1CCN(C2=Nc3ccccc3Oc3ccc(Cl)cc32)CC1` it is “inactive”; for `CC(C)(C)NCC(O)c1cc(O)cc(O)c1` (stereo unspecified) it is “inactive”.
On to `CCN(CC)CCNC(=O)c1cc(S(C)(=O)=O)ccc1OC`, for which the Potency entry is “inactive”.
For the compound `O=C(CCCN1CCC(O)(c2cccc(C(F)(F)F)c2)CC1)c1ccc(F)cc1`, the Potency result is “inactive”.
Turning to `COc1ccc(CCN(C)CCCC(C#N)(c2cc(OC)c(OC)c(OC)c2)C(C)C)cc1OC` (stereo unspecified), the Potency result is “inactive”.
On the same count and under the same terms, the entry for `Cc1nc2c([nH]1)c(=O)n(C)c(=O)n2Cc1ccco1` is “inactive”; for `CC(C(=O)O)c1ccc(CC2CCCC2=O)cc1` (stereo unspecified) it is “inactive”.
As for `CC(=O)Oc1cc(C(C)C)c(OCCN(C)C)cc1C`, the Potency entry is “inactive”.
Still for that read-out and setting: the entry for `C[n+]1cc2c3c(ccc2c2ccc4cc5c(cc4c21)OCO5)OCO3` is “inactive”; for `NC(N)=N/N=C/c1c(Cl)cccc1Cl` it is “inactive”; for `CCOC(=O)C1=C(C)NC(C)=C(C(=O)OC)C1c1cccc([N+](=O)[O-])c1` (stereo unspecified) it is 1460 nM (active).
Take `CN(C)C/C=C(/c1ccc(Br)cc1)c1cccnc1`: the Potency entry was “inactive”.
`CN(C)CCOC(=O)COc1ccc(Cl)cc1`: the Potency result was “inactive”.
`CCCN(CCC)CCc1cccc2c1CC(=O)N2`: the Potency entry is “inactive”.
As for `CN/C(=C\[N+](=O)[O-])NCCSCc1ccc(CN(C)C)o1`, the Potency entry is “inactive”.
Same read-out and setting: as for `CCCC(C(=O)OCCN(CC)CC)(c1ccccc1)c1ccccc1`, the entry is “inactive”.
Regarding `CN(C)CC/C=C1\c2ccccc2COc2ccccc21`, the Potency result is “inactive”.
Turning to `NC(=O)c1cn(Cc2c(F)cccc2F)nn1`, the Potency entry is “inactive”.
Still for that read-out and setting: the entry for `C[N+](C)(C)CCOC(=O)CCC(=O)OCC[N+](C)(C)C` is “inactive”.
On the same count and under the same terms, the entry for `O=C(O)CP(=O)(O)O` is “inactive”; for `Cc1nnc(SCC2=C(C(=O)O)N3C(=O)[C@@H](NC(=O)Cn4cnnn4)[C@H]3SC2)s1` it is “inactive”; for `Nc1c2c(nc3ccccc13)CCCC2O` (stereo unspecified) it is “inactive”.

Tested on in another assay: not listed separately
Briefly: qHTS for Activators of Parkin Expression: LOPAC Validation Assay (FLuc Reporter) (AID 720573). To be noted: Cell line, PRKN promoter firefly luciferase reporter, vehicle wells = 0, positive control = 100%; series mostly up to 46.1 µM. The essentials: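 Readout is FLuc luminescence from neuronal reporter cells (Parkin promoter, FLuc plus NLuc) after 24 h compound exposure in dose response. Values normalized to neutral DMSO and positive-control compounds.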
As to `C(=C\c1ccccc1)/CN1CCN(C(c2ccccc2)c2ccccc2)CC1`, the compound was called inactive.
Still for that read-out and setting: the entry for `COCCCC/C(=N\OCCN)c1ccc(C(F)(F)F)cc1` is “inactive”; for `CCNC(=O)N1CCN(CCCC(c2ccc(F)cc2)c2ccc(F)cc2)CC1` it is “inactive”; for `COc1cc(C(=O)OCCCN2CCCN(CCCOC(=O)c3cc(OC)c(OC)c(OC)c3)CC2)cc(OC)c1OC` it is “inactive”.
Take `CCc1cccc(N(C)C(N)=Nc2cccc3ccccc23)c1`: the compound was classed as inactive.
`CN1CCN(C2=Nc3ccccc3Oc3ccc(Cl)cc32)CC1`: the compound was called inactive.
The same measure, in the same setting: the entry for `CC(C)(C)NCC(O)c1cc(O)cc(O)c1` (stereo unspecified) is “inactive”.
`COc1ccc(CCN(C)CCCC(C#N)(c2cc(OC)c(OC)c(OC)c2)C(C)C)cc1OC` (stereo unspecified): the result was inactive.
Same read-out and setting: as for `CC(=O)Oc1cc(C(C)C)c(OCCN(C)C)cc1C`, the entry is “inactive”; as for `C[n+]1cc2c3c(ccc2c2ccc4cc5c(cc4c21)OCO5)OCO3`, “inactive”.
As to `NC(N)=N/N=C/c1c(Cl)cccc1Cl`, the compound was called inactive.
As for `CCOC(=O)C1=C(C)NC(C)=C(C(=O)OC)C1c1cccc([N+](=O)[O-])c1` (stereo unspecified), the compound was called inactive.
Same read-out and setting: as for `CN(C)CCOC(=O)COc1ccc(Cl)cc1`, the entry is “inactive”; as for `CCCN(CCC)CCc1cccc2c1CC(=O)N2`, “inactive”.
The same measure, in the same setting: as for `CN/C(=C\[N+](=O)[O-])NCCSCc1ccc(CN(C)C)o1`, the entry is “inactive”; as for `CCCC(C(=O)OCCN(CC)CC)(c1ccccc1)c1ccccc1`, “inactive”; as for `CN(C)CC/C=C1\c2ccccc2COc2ccccc21`, “inactive”.
Same read-out and setting: the entry for `Cc1nc2sccn2c(=O)c1CCN1CCC(=C(c2ccc(F)cc2)c2ccc(F)cc2)CC1` is “inactive”; for `C[N+](C)(C)CCOC(=O)CCC(=O)OCC[N+](C)(C)C` it is “inactive”; for `O=C(O)CP(=O)(O)O` it is “inactive”.
In the case of `Nc1c2c(nc3ccccc13)CCCC2O` (stereo unspecified), the outcome was inactive.

The target of another assay is Hexokinase-4 (Homo sapiens) + Glucokinase regulatory protein (Homo sapiens) (UniProt P35557+Q14397). The experiment in a line: qHTS assay for inhibitors of recombinant human GCK-GKRP interaction: Diaphorase-coupled assay (AID 743205). To be noted: G6PDH/diaphorase resorufin fluorescence; series mostly up to 57.5 µM. The essentials: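 Signal derives from resorufin generated by diaphorase, linked to GCK turnover of glucose (5 mM) and ATP (0.4 mM). Enzyme complex was added after a 20-minute compound preincubation and monitored for 30 minutes.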
Hexokinase-4 (Homo sapiens) + Glucokinase regulatory protein (Homo sapiens), sequence (P35557 whole entry, looked up): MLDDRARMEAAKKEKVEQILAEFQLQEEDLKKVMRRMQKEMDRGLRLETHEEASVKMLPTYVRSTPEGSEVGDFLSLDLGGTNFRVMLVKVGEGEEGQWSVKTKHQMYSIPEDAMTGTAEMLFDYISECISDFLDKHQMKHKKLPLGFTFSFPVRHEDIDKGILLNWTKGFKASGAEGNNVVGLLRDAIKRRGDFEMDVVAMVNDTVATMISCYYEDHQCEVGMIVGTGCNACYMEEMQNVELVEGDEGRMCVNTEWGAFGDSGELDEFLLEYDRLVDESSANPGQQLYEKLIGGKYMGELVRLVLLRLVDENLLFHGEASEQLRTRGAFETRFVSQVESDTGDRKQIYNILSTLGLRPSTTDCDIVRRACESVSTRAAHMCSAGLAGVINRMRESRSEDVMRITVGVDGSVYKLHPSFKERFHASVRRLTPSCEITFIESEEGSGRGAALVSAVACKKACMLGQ
Hexokinase-4 (Homo sapiens) + Glucokinase regulatory protein (Homo sapiens), sequence (Q14397 whole entry, looked up): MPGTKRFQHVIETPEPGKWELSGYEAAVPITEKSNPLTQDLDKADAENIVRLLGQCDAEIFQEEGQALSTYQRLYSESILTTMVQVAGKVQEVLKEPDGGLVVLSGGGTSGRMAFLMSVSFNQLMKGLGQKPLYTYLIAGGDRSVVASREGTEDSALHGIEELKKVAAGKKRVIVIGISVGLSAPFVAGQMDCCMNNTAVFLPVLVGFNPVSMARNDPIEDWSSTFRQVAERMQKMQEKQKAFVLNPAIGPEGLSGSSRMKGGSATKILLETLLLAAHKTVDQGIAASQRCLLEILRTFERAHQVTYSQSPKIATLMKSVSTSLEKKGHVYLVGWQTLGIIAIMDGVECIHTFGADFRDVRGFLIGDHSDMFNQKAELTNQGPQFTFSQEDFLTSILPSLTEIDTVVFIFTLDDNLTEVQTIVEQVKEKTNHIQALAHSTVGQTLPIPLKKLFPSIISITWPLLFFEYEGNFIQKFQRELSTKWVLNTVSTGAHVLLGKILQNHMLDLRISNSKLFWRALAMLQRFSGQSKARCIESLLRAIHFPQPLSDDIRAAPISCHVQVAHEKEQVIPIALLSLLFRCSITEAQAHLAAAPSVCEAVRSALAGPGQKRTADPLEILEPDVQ
Take `CCO/C([O-])=N/c1c[n+](N2CCOCC2)no1`: the result was inactive.
As for `C(=C\c1ccccc1)/CN1CCN(C(c2ccccc2)c2ccccc2)CC1`, the result was inactive.
Still for that read-out and setting: the entry for `CCCN(CCC)C(=O)C(CCC(=O)O)NC(=O)c1ccccc1` (stereo unspecified) is “inactive”; for `COCCCC/C(=N\OCCN)c1ccc(C(F)(F)F)cc1` it is “inactive”; for `Cc1ccc(Cl)c(Nc2ccccc2C(=O)O)c1Cl` it is “inactive”.
`C[N+](C)(C)CCOC(N)=O`: the outcome was inactive.
Same read-out and setting: the entry for `OCCN1CCN(CCCN2c3ccccc3C=Cc3ccccc32)CC1` is “inactive”; for `CCNC(=O)N1CCN(CCCC(c2ccc(F)cc2)c2ccc(F)cc2)CC1` it is “inactive”; for `CCCCCN(CCCCC)C(=O)C(CCC(=O)O)NC(=O)c1ccc(Cl)c(Cl)c1` (stereo unspecified) it is “inactive”.
The same measure, in the same setting: the entry for `CNCCC(Oc1ccccc1OC)c1ccccc1` (stereo unspecified) is “inactive”; for `COc1cc(C(=O)OCCCN2CCCN(CCCOC(=O)c3cc(OC)c(OC)c(OC)c3)CC2)cc(OC)c1OC` it is “inactive”.
Still for that read-out and setting: as for `CN(C)CCCN1c2ccccc2Sc2ccccc21`, the entry is “inactive”; as for `CCc1cccc(N(C)C(N)=Nc2cccc3ccccc23)c1`, “inactive”; as for `CN1CCN(C2=Nc3ccccc3Oc3ccc(Cl)cc32)CC1`, “inactive”.
Regarding `CC(C)(C)NCC(O)c1cc(O)cc(O)c1` (stereo unspecified), the result was inactive.
Still for that read-out and setting: as for `CCN(CC)CCNC(=O)c1cc(S(C)(=O)=O)ccc1OC`, the entry is “inactive”; as for `O=C(CCCN1CCC(O)(c2cccc(C(F)(F)F)c2)CC1)c1ccc(F)cc1`, “inactive”.
Regarding `COc1ccc(CCN(C)CCCC(C#N)(c2cc(OC)c(OC)c(OC)c2)C(C)C)cc1OC` (stereo unspecified), the outcome was inactive.
Still for that read-out and setting: the entry for `Cc1nc2c([nH]1)c(=O)n(C)c(=O)n2Cc1ccco1` is “inactive”; for `CC(C(=O)O)c1ccc(CC2CCCC2=O)cc1` (stereo unspecified) it is “inactive”.
As for `CC(=O)Oc1cc(C(C)C)c(OCCN(C)C)cc1C`, the result was inactive.
As for `C[n+]1cc2c3c(ccc2c2ccc4cc5c(cc4c21)OCO5)OCO3`, the result was inactive.
As for `NC(N)=N/N=C/c1c(Cl)cccc1Cl`, the result was inactive.
On the same count and under the same terms, the entry for `CCOC(=O)C1=C(C)NC(C)=C(C(=O)OC)C1c1cccc([N+](=O)[O-])c1` (stereo unspecified) is “inactive”; for `CN(C)C/C=C(/c1ccc(Br)cc1)c1cccnc1` it is “inactive”.
On the same count and under the same terms, the entry for `CN(C)CCOC(=O)COc1ccc(Cl)cc1` is “inactive”; for `CCCN(CCC)CCc1cccc2c1CC(=O)N2` it is “inactive”.
Same read-out and setting: the entry for `CCCC(C(=O)OCCN(CC)CC)(c1ccccc1)c1ccccc1` is “inactive”; for `CN(C)CC/C=C1\c2ccccc2COc2ccccc21` it is “inactive”; for `Cc1nc2sccn2c(=O)c1CCN1CCC(=C(c2ccc(F)cc2)c2ccc(F)cc2)CC1` it is “inactive”.
Regarding `NC(=O)c1cn(Cc2c(F)cccc2F)nn1`, the result was inactive.
On the same count and under the same terms, the entry for `C[N+](C)(C)CCOC(=O)CCC(=O)OCC[N+](C)(C)C` is “inactive”; for `O=C(O)CP(=O)(O)O` it is “inactive”; for `Cc1nnc(SCC2=C(C(=O)O)N3C(=O)[C@@H](NC(=O)Cn4cnnn4)[C@H]3SC2)s1` it is “inactive”.
The same measure, in the same setting: the entry for `Nc1c2c(nc3ccccc13)CCCC2O` (stereo unspecified) is “inactive”.
